# Experimental data as given in PubChem BioAssay AID2013 (Sanford-Burnham Center for Chemical Genomics, 2009).
# Hit rate of the full screen: of about 290,000 compounds, about 370 (0.13%) were called active. Only a selection was taken, and actives are over-represented in it overall. Results with a measured potency or affinity are listed apart. Unmarked numbers belong to inactive results.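 How the source made its calls: active means spots per cell inhibited over 60%, with over 100 cells counted and total cytoplasm intensity under 500,000; inconclusive means wells with under 100 cells, flagged as likely toxic; inactive means the rest.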
# Target: G-protein coupled receptor 55 (Homo sapiens) (UniProt Q9Y2T6)
# Sequence (Q9Y2T6 whole entry, looked up): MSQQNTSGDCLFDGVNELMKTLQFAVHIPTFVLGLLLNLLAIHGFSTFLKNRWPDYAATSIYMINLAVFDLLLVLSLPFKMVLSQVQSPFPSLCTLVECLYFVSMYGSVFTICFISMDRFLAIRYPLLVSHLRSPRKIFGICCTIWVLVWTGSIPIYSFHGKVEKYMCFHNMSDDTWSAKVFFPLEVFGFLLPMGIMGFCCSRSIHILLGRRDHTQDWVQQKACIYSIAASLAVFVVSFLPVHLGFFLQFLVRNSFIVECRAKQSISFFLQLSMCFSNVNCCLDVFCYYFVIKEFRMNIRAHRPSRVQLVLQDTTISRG
# Assay: GPR55 antagonists blocking LPI-driven arrestin recruitment, primary screen, imaging, U2OS, beta-arrestin-GFP, LPI agonist (AID 2013);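 further: U2OS cells stably carrying GPR55 and arrestin-GFP stimulated by 5 µM LPI near EC80; imaged beta-arrestin-GFP aggregate spots per cell after agonist stimulation; plate controls were LPI-stimulated DMSO wells for no effect and DMSO wells without LPI for full effect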
# Conditions: U2OS GPR55 beta-arrestin-GFP translocation imaging, LPI antagonism; at 10 µM; active compounds read high
row,SMILES,inhibition
1,CC1=Nc2ccccc2/C1=C/c1c(O)n(C)c(=O)[nH]c1=O,1.1%
2,Cc1cc(C)nc(-n2c(C)nc3cc(Cl)ccc3c2=O)c1,14.5%
3,CN1CCN(c2nc(N(C)C)oc(=O)c2C#N)CC1,2.9%
4,Cc1nc2c(=O)n(C)c(=O)nc-2n(C)n1,23.5%
5,C/C(=N\Nc1ccccc1)c1c(O)[nH]c(=O)[nH]c1=O,-0.7%
6,COC(=O)C1=Nc2ccccc2/C1=C\c1c(O)n(-c2ccc(OC)cc2)c(=O)[nH]c1=O,-7.2%
7,COC(=O)C1=Nc2ccccc2/C1=C\c1c(O)n(-c2ccc(Br)cc2)c(=O)[nH]c1=O,0.3%
8,NNP(=O)(CC(=O)c1ccccc1)c1ccccc1 (stereo not given),-7%
9,Cc1ccccc1-n1c(O)c(/C=C2/C(c3ccccc3)=Nc3ccccc32)c(=O)[nH]c1=O,83% (active)
10,O=C1NC(=O)N(Cc2ccccc2)C(=O)/C1=C\c1ccco1,22.2%
11,CCCc1nc2ccccc2c(=O)n1-c1ccc(OC)cc1,12.2%
12,Cn1ncnc2c(=O)n(C)c(=O)nc1-2,79.3% (active)
13,O=C1NC(=O)N(CCc2ccc(F)cc2)C(=O)/C1=C/c1cccs1,84.1%
14,O=c1[nH]c(=O)n(-c2ccccc2F)c(O)c1/C=C1\C=Nc2ccccc21,21.1%
15,CCc1cc(=O)oc2cc(OCC(=O)N3C[C@H]4C[C@@H](C3)c3cccc(=O)n3C4)c(Cl)cc12,-10.3%
16,O=c1[nH]c(=O)n(-c2ccccc2)c(O)c1/C=C1/C(c2ccccc2)=Nc2ccccc21,68.8% (active)
17,Cc1ccc2c(c1Cl)NC(C(=O)O)C1CC(Sc3ccccc3[N+](=O)[O-])C(Cl)C21 (stereo not given),70.4% (active)
18,O=c1[nH]c(=O)n(-c2cccc(F)c2)c(O)c1/C=C1\C=Nc2ccccc21,8.8%

row,SMILES,inhibition
1,CCOC(=O)C(O)(c1ccc(N(CC)C(=O)COc2ccccc2)cc1)C(F)(F)F (stereo not given),7.2%
2,CC12CCC3C(CC=C4CC(O)CCC43C)C1C/C(=C\c1ccccc1F)C2=O (stereo not given),1.4%
3,CCn1nc(-c2ccccc2)nc2c(=O)n(C)c(=O)nc1-2,18.7%
4,CCOC(=O)c1cc(C(O)(C(=O)OC)C(F)(F)F)c(/N=C/N(C)C)o1 (stereo not given),14.3%
5,Cc1cc(OCC(=O)N[C@@H](Cc2ccccc2)C(=O)O)c2c3c(c(=O)oc2c1)CCC3,1.6%
6,COc1ccccc1-n1c(-c2ccccc2)nc2ccccc2c1=O,-1.7%
7,O=S(=O)(c1ccc(O)cc1)c1ccc(O)cc1,11%
8,Cc1cccc(-n2c(O)c(/C=C/C=Nc3ccccc3)c(=O)[nH]c2=O)c1,0.7%
9,CC(=O)c1ccc2c(c1)C1C(Cl)C(Sc3ccccc3[N+](=O)[O-])CC1C(C(=O)O)N2 (stereo not given),21.4%
10,C=CCOc1ccc(CC2C(=O)N(C)C(=O)N(C)C2=O)cc1,11.7%
11,O=C1NC(=O)N(CCc2ccc(F)cc2)C(=O)/C1=C/c1ccco1,95.4% (active)
12,Oc1ccc(C(=C(Cl)Cl)c2ccc(O)cc2)cc1,94.8% (active)
13,CN(Cc1ccccc1)C(=O)CN1CCCC1=O,-7.6%
14,C#C[C@@]1(O)CCC2C3CCC4=C/C(=N/OCC(=O)NC(C(=O)NC(CC(C)C)C(=O)O)C(C)C)CC[C@]4(C)C3CC[C@@]21C (stereo not given in full),13.1%
15,Cc1cccc(-n2c(O)c(/C=C3/C(c4ccccc4)=Nc4ccccc43)c(=O)[nH]c2=O)c1,74.4% (active)
16,O=C(O)c1cccc2c1NC(C(=O)O)C1CC(Sc3ccccc3[N+](=O)[O-])C(Cl)C21 (stereo not given),17.5%
17,O=S(=O)(NC1CCCC1)OCC(Cl)(Cl)Cl,0.6%
